Consider eight molecules from PubChem BioAssay (Tox21).

Where “and” joins values, the source holds several entries; their conditions need not be identical. Identical values can stand only once. Records with an inconclusive call do not appear. Where a structure was tested more than once in an assay, its records may differ in their call. Calls of active or inactive are those of the source. Unless noted, calls come from the whole dose curve; as a rule, active = well fitted curve in the direction sought with a large enough effect in the repeat runs; inconclusive = weak or mixed curves; inactive = no such curve, though single readings can be large; an effect the other way counts as inactive or inconclusive.

The nature of experiment [1]: qHTS assay to identify small molecule antagonists of the estrogen related receptor (ERR) signaling pathway from Tox21 library - cell viability counter screen (AID 1224834). Note: nearly all actives have a fitted effect of over 30% in size. Note: potency is the fitted concentration of half-maximal effect. In short, it runs like this: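 Counter screen run in ERR cells (2,000 cells/well): cells pre-incubated 6 h, then treated with compounds for 17.5 h at 37 C. Fluorescence was read 30 min after CellTiter-Fluor addition.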

The target of experiment [2] is Luciferin 4-monooxygenase (Photinus pyralis) (UniProt P08659). The experiment is described as follows: qHTS assay to identify small molecule inhibitors of firefly luciferase (AID 1224835). Note: nearly all actives have a fitted effect of over 25% in size. Note: potency is the fitted concentration of half-maximal effect. The gist of the method: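 Inhibition of purified Photinus luciferase is measured by luminescence. Substrate levels (D-luciferin, ATP) sit at their KM values. Each compound is tested in a concentration series.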
Chain of Luciferin 4-monooxygenase (Photinus pyralis) (P08659 whole entry, looked up): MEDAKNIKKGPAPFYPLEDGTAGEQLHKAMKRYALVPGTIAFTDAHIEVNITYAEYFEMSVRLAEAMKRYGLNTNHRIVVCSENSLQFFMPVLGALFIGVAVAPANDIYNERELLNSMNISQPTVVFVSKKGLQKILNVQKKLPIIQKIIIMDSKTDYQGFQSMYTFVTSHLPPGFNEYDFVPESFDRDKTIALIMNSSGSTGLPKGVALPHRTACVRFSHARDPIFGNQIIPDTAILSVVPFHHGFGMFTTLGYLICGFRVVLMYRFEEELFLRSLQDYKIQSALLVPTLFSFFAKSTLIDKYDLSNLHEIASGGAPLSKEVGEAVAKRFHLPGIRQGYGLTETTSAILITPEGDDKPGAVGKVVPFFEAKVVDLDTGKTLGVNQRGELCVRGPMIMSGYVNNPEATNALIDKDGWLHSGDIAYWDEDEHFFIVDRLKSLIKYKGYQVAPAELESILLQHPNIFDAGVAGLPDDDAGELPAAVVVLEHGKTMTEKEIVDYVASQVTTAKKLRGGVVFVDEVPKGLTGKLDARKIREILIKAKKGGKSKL

Experiment [3] in a line: qHTS assay to identify small molecule agonists of the constitutive androstane receptor (CAR) signaling pathway - cell viability counter screen (AID 1224836). Note: nearly all actives have a fitted effect of over 45% in size. In short, it runs like this:
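Compound titrations (15 concentrations) went onto HepG2-CYP2B6-hCAR cells 4 h after seeding, alongside PK11195 at a final 0.75 uM; a 23 h, 37 C/5% CO2 incubation preceded CellTiter-Fluor viability measurement.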

For experiment [4], the target named is Nuclear receptor subfamily 1 group I member 3 (Homo sapiens) (UniProt Q14994). The experiment is described as follows: qHTS assay to identify small molecule antagonists of the constitutive androstane receptor (CAR) signaling pathway (AID 1224838). Note: nearly all actives have a fitted effect of over 40% in size. In short, it runs like this:
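Inhibition of CITCO-driven (50 nM final) CYP2B6 reporter expression is measured in HepG2 cells stably carrying hCAR. Fifteen compound concentrations are applied for 24 h at 37 C, followed by luciferase luminescence.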

The target is the same in experiment [5]. Kind of experiment: qHTS assay to identify small molecule agonists of the constitutive androstane receptor (CAR) signaling pathway (AID 1224839). Note: nearly all actives have a fitted effect of over 15% in size. The gist of the method:
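In this screen, CAR-driven CYP2B6 promoter activity is measured by luminescence in HepG2-CYP2B6-hCAR cells after 24 h with test compounds and 0.75 uM PK11195 (final concentration).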

The nature of experiment [6]: qHTS assay to identify small molecule antagonists of the estrogen related receptor signaling pathway with the pleiotropic PPARgamma coactivator (PGC) from Tox21 10K library - cell viability counter screen (AID 1224840; active = well fitted cell-killing curve with a large enough effect in the repeat runs, not every such curve was filed as active; note: nearly all actives have a fitted effect of over 40% in size). The gist of the method:
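Readout: fluorescence intensity from CellTiter-Fluor after 30 min at 37 C/5% CO2. Preceded by 17.5 h treatment of PGC/ERR cells with DMSO-dissolved compounds, added 6 h post-seeding.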

Experiment [7] can be described thus: qHTS assay to identify small molecule antagonists of the estrogen related receptor signaling pathway with the pleiotropic PPARgamma coactivator (PGC) from Tox21 10K library (AID 1224841; call rule not given here; note: actives are mostly falling curves and most rising ones were filed inactive; nearly all actives have a fitted effect of over 50% in size). In short, it runs like this:
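One-Glo luminescence, measured after half an hour at room temperature, quantified reporter output of PGC/ERR cells. These had been plated at 2,000 per well, incubated 6 h, dosed with compounds in DMSO, then kept 18 h at 37 C.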

Experiment [8] can be described thus: qHTS assay to identify small molecule agonists of the estrogen related receptor signaling pathway with the pleiotropic PPARgamma coactivator (PGC) from Tox21 10K library (AID 1224842). Note: nearly all actives have a fitted effect of over 15% in size. The gist of the method:
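Luminescence from One-Glo (30 min, room temperature) measured after PGC/ERR cells had 18 h at 37 C with pinned compound (23 nL in DMSO). Cells had been seeded at 2,000 per well and pre-incubated 6 h.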

The target in experiment [9] is Thyrotropin receptor (Homo sapiens) (UniProt P16473). Kind of experiment: qHTS assay to identify small molecule agonists of the thyroid stimulating hormone receptor (TSHR) signaling pathway (AID 1224843; calls by dose curve; note: nearly all actives have a fitted effect of over 45% in size). The gist of the method: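 A cell-based cAMP HTRF format was run in TSHR-transfected HEK293 cells, 800 per well. Treatment: 30 min, room temperature. Detection: 1 h with labelled cAMP and anti-cAMP cryptate. Concentration-response over 15 points, three replicates.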
Chain of Thyrotropin receptor (Homo sapiens) (P16473 whole entry, looked up): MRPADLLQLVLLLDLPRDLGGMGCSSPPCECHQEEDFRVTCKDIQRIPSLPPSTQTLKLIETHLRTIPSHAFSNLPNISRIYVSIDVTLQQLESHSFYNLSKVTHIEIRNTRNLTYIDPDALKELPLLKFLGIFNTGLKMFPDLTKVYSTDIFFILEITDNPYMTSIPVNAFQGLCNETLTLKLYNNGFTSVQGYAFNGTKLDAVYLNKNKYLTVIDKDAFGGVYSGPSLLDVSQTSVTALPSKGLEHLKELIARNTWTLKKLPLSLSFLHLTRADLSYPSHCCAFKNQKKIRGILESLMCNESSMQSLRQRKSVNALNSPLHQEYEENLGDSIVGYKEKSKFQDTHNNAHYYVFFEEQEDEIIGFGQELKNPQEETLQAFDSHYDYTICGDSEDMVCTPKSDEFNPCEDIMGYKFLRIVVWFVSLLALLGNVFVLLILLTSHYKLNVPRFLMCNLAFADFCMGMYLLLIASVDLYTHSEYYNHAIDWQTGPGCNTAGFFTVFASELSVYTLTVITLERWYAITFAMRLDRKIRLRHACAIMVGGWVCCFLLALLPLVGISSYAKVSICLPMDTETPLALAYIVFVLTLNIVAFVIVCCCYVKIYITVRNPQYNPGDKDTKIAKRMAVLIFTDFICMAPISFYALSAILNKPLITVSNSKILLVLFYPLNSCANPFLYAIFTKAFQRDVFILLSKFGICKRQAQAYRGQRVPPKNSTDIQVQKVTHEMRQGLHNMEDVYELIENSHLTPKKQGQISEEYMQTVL

A short description of experiment [10]: qHTS assay to identify small molecule agonists of the hypoxia (HIF-1) signaling pathway - cell viability counter screen (AID 1224844; calls by dose curve; note: nearly all actives have a fitted effect of over 50% in size; note: potency is the fitted concentration of half-maximal effect). The gist of the method: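 In this counter screen, HRE-bla ME-180 cell viability after 17 hrs of compound exposure at 37C was read by CellTiter-Glo luminescence, multiplexed with the beta-lactamase reporter measurement.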
A short description of experiment [11]: qHTS assay to identify small molecule agonists of H2AX (AID 1224845; active = well fitted activation curve with a large enough effect in the signal ratio in the repeat runs, not every such curve was filed as active; the % refers to the signal ratio). In short, it runs like this: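 Phospho-H2AX Ser139 measured by HTRF (ex 320 nm; em 665 and 620 nm) after 24 hr antibody incubation. Compounds, 15 concentrations, 0.76% DMSO, were applied to CHO-K1 cells for 3hr at 37C before lysis.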
Experiment [12] can be described thus: qHTS assay to identify small molecule agonists of the hypoxia (HIF-1) signaling pathway (AID 1224846; active = well fitted activation curve with a large enough effect in the signal ratio in the repeat runs, not every such curve was filed as active; the % refers to the signal ratio). The gist of the method:
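ME-180 HRE-bla reporter cells; compounds in DMSO, 17 h at 37C; read-out beta-lactamase via CCF4-AM FRET.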

Experiment [13] in a line: qHTS assay to identify small molecule antagonists of the estrogen related receptor (ERR) signaling pathway from Tox21 library (AID 1224848). Note: nearly all actives have a fitted effect of over 50% in size. The gist of the method: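 ERR cell line, 2,000 cells/well. 6 h settle, then compound (DMSO) added; 18 h at 37 C; ONE-Glo luminescence after 30 min RT.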
The nature of experiment [14]: qHTS RealTime-Glo MT Cell Viability Assay in HepG2 cells - 24 hour (AID 1224867). Note: nearly all actives have a fitted effect of over 50% in size. The gist of the method: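 Cell number in HepG2 cultures estimated from NanoLuc luminescence generated by metabolic reduction of a prosubstrate by living cells. The homogeneous, nonlytic format allowed repeated reads at 0, 8, 16, 24, 32 and 40 h of compound exposure.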
Experiment [15] can be described thus: qHTS RealTime-Glo MT Cell Viability Assay in HEK293 cells - 32 hour (AID 1224868). In short, it runs like this:
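Homogeneous bioluminescent viability format in HEK293 cells (600 cells/well). Following 5 h at 37 C/5% CO2, 23 nL compound was pintooled; the signal was measured repeatedly during 40 h incubation.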

Experiment [16] in a line: A CellTox Green Cytotoxicity Assay to monitor cytotoxicity in HEK293 cells - 0 hour (AID 1224869). Note: nearly all actives have a fitted effect of over 50% in size. The gist of the method: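 Real-time, in one plate: 600 HEK293 cells/well with dead-cell DNA dye, pinned compound after 5 h, 37 C incubation over 40 h; viable cells give no appreciable fluorescence.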
The nature of experiment [17]: qHTS assay to identify small molecule antagonists of the constitutive androstane receptor (CAR) signaling pathway - cell viability counter screen (AID 1224837). Note: nearly all actives have a fitted effect of over 45% in size. In short, it runs like this:
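CITCO at 50 nM final was added alongside compounds (15 concentrations) to double-stable hCAR/CYP2B6-2.2kb HepG2 cells. Following 23 hr at 37 C, cell viability was quantified by CellTiter-Fluor fluorescence intensity.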

The nature of experiment [18]: qHTS assay to identify small molecule agonists of the estrogen related receptor (ERR) signaling pathway from Tox21 library (AID 1224849; calls by dose curve; note: nearly all actives have a fitted effect of over 15% in size). The following applies: ERR reporter cell line, ONE-Glo luciferase, 18 h. In short, it runs like this: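 Luciferase activity in ERR pathway reporter cells served as the agonist readout; exposure lasted 18 h at 37 C, with ONE-Glo detection after 30 min at room temperature.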

A short description of experiment [19]: qHTS assay to identify small molecule agonists of H2AX - cell viability counter screen (AID 1224847; calls by dose curve; note: top concentration of the series differs between compounds; nearly all actives have a fitted effect of over 30% in size). The gist of the method: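 Read-out: CellTiter-Glo luminescence, 30 min RT. Cells: wild-type CHO-K1, 1000/well, 10% FBS, plated overnight at 37C. Treatment: 15 concentrations, 3 hr, 37C, 0.76% DMSO.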
% is set by controls: 0 for no effect and ±100 for the full control effect.

Chain of Nuclear receptor subfamily 1 group I member 3 (Homo sapiens) (Q14994 whole entry, looked up): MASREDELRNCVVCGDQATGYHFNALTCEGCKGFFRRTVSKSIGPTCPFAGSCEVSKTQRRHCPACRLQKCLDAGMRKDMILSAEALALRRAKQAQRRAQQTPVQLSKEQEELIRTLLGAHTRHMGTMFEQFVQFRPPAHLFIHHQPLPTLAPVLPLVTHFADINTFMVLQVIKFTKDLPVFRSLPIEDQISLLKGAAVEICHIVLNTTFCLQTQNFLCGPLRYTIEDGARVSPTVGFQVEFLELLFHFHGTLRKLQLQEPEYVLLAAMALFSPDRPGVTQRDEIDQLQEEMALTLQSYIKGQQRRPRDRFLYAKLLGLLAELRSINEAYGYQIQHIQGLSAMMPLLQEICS

Regarding `CNC(=O)O/N=C(\SC)C(=O)N(C)C`, the Potency entry in experiment [1], in experiment [2], in experiment [3], in experiment [4], in experiment [5] and in experiment [6] was “inactive” throughout. Moreover, the Potency result in [7], in experiment [8], in experiment [9], in experiment [10], in experiment [11] and in [13] was “inactive” throughout. For the same molecule, the Potency entry in [15] and in [16] was “inactive” each time. Further, the result in experiment [12] and in experiment [14] was inactive.
Turning to `O=P1(NCCCl)OCCCN1CCCl` (stereo not given), the Potency result in [1], in experiment [2], in experiment [3], in experiment [17], in experiment [4] and in [6] was “inactive” in each case. In addition, the Potency result in [7], in experiment [8], in experiment [9], in [10], in experiment [11] and in [13] was “inactive” throughout. The Potency entry in experiment [15] and in [16] was “inactive” each time. Also, the molecule was classed as inactive in [12] and in experiment [14]. Also, the activity change, positive = activation in experiment [18] (at 42.5 µM (top of the series)) is -0.35% (inactive); in experiment [18] (at 92.4 µM (top of the series)) it was 5.99% (inactive) and 1.11% (inactive).
Consider `O=[N+]([O-])c1ccc(Cl)c(Cl)c1`, for which the Potency result in experiment [1], in experiment [2], in experiment [3], in experiment [4], in experiment [5] and in experiment [6] was “inactive” in each case. Further, the Potency result in experiment [7], in experiment [8], in experiment [9], in experiment [11], in experiment [19] and in [13] was “inactive” throughout. Also, the Potency entry in [15] was “inactive”. For the same molecule, the molecule was called inactive in experiment [12] and in [14]. Also, in experiment [18] (at 92.4 µM (top of the series)), the activity change, positive = activation was -0.469% (inactive) and -6.92% (inactive).
As to `O=C(O)C1C(C(=O)O)C2(Cl)C(Cl)=C(Cl)C1(Cl)C2(Cl)Cl` (stereo not given), the Potency result in experiment [1], in experiment [2], in [3], in [17], in experiment [4] and in experiment [5] was “inactive” in each case. For the same molecule, the Potency result in [9], in [11], in [19], in [15] and in [16] was “inactive” throughout. Also, in [14], the molecule was called inactive.
On to `Cc1ccc(N=C=O)cc1N=C=O`, for which the Potency entry in [1], in experiment [3], in [4], in experiment [5], in [6] and in experiment [7] was “inactive” throughout. Besides, the Potency entry in experiment [8], in experiment [11], in experiment [19], in experiment [13], in experiment [15] and in [16] was “inactive” throughout. Moreover, the Potency is 40.9 µM (active) and 63.1 µM (active) and inactive in experiment [2]; 24.5 µM (active) and inactive in experiment [10]. The call in experiment [12] and in experiment [14] was inactive. The activity change, positive = activation in experiment [18] (at 92.4 µM (top of the series)) was 1.23% (inactive) and -0.244% (inactive) and 4.95% (inactive).
On to `Clc1cnc(Oc2ccc(Oc3ncc(Cl)cc3Cl)cc2)c(Cl)c1`, for which the Potency result in [1], in [2], in [3], in experiment [4], in experiment [5] and in [6] was “inactive” in each case. Besides, the Potency result in [9], in [10], in experiment [11], in experiment [19] and in experiment [15] was “inactive” each time. Besides, in experiment [14], the outcome was inactive.
As to `CC(C)(C)C(=O)CCl`, the Potency result in experiment [1], in [2], in [3], in [17], in experiment [6] and in [7] was “inactive” throughout. Moreover, the Potency result in experiment [8], in experiment [9], in [10], in experiment [11], in experiment [19] and in experiment [13] was “inactive” each time. Besides, the Potency result in experiment [15] and in experiment [16] was “inactive” throughout. Moreover, the molecule was called inactive in experiment [12] and in [14]. Moreover, the activity change, positive = activation in [18] (at 92.4 µM (top of the series)) is 2.78% (inactive) and 6.55% (inactive).
For `Nc1ncc([N+](=O)[O-])s1`, the Potency in experiment [1] was 49 µM (active) and inactive. Also, the Potency result in experiment [2], in experiment [3], in experiment [17], in experiment [6], in experiment [7] and in experiment [8] was “inactive” throughout. In addition, the Potency result in experiment [9], in experiment [10], in experiment [11], in [19], in [13] and in [15] was “inactive” each time. In addition, the Potency entry in experiment [16] is “inactive”. In addition, the call in [12] and in [14] was inactive. The activity change, positive = activation in experiment [18] (at 92.4 µM (top of the series)) is 2.32% (inactive) and 6.46% (inactive).
